Sampled rows, rich in hits. Any-hit rate of the full collection: about 7.6%.
p53 reactivator: restores transcriptional activity of mutant p53; H1299 p53-A138V BP100-luciferase reporter, luminescence, 24 h; 320,000 compounds, 0.063% hits; Potency, µM (highest dose often 92.2 µM), usual class: activators; note: nearly all actives have a fitted effect of over 45% in size
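H1299 (p53-null), stable ts p53-A138V + BP100-Luc; 1000 cells/well, Opti-MEM/10% FBS; cpd 4 pt, 1:5; 24 h, 37 deg C, 5% CO2; detection reagent 10 min RT; luminescence.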
ELG1 repair inh: ELG1-dependent DNA repair inhibition; HEK293T ELG1-luciferase reporter, luminescence, 16 h; DNA damage induced by 5-fluorouridine; AID 504467; Potency, µM (titrated, usually from 46.1 µM), hits mostly inhibitors; 330,000 compounds, 2.3% hits; note: nearly all actives have a fitted effect of over 55% in size
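Luminescence from the luciferase reporter, measured 30 min after ONE-Glo reagent at room temperature, was the read-out. Beforehand, 2,000 cells per well were exposed for 16 hr at 37 °C to 5-fluorouridine together with compound or vehicle.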
RORg inh: ROR gamma (mouse) transcription inhibition | Drosophila S2 Gal4-RORgamma UAS-luciferase reporter, 20 h | 310,000 compounds, 5.4% hits | Potency, µM (top dose mostly 53.6 µM), hits mostly inhibitors; note: nearly all actives have a fitted effect of over 60% in size
Target sequence (P51450 whole entry, looked up, the tested form may be a part): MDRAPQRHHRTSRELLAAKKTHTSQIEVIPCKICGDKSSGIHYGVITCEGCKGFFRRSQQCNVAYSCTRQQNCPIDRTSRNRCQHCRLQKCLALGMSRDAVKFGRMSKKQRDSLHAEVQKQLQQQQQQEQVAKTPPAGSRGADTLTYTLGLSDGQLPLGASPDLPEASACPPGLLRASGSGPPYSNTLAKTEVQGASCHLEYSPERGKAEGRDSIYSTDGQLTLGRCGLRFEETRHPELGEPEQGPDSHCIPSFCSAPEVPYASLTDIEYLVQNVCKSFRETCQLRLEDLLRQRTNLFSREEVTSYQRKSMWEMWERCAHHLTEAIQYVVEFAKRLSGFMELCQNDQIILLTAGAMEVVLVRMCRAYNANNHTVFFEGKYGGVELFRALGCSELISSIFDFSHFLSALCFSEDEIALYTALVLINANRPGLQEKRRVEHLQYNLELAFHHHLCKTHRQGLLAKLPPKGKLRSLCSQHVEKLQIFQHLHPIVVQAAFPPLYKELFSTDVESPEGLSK
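Compounds are pin-transferred onto Drosophila Schneider cells expressing a copper-inducible Gal4–ROR gamma transactivation domain fusion. After 1 hr, copper sulfate is added to 700 uM final; luciferase is read 20 hr later.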
VP16 counter: inhibits Gal4-VP16 luciferase reporter, ROR gamma counter-screen; 310,000 compounds, 3.5% hits; AID 2546; Drosophila S2 Gal4-VP16 UAS-luciferase, luminescence, 20 h; Potency, µM (doses to about 53.6 µM), usual class: inhibitors;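 note: Gal4-VP16 expression switched on by copper sulfate through the metallothionein promoter; nearly all actives have a fitted effect of over 50% in size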
Giardia kill: Giardia lamblia killing; activity change, % at 7.66 µM, hits read low; Giardia lamblia trophozoite viability; 340,000 compounds, 0.15% hits; in the data active = activity change below about -80%; inconclusive = between about -30% and that limit;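 note: parasites exposed to compound for two days anaerobically before the ATP read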
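Killing of trophozoites was scored by loss of ATP luminescence after a 48 hrs anaerobic exposure to compounds at 37 deg C, using 100 cells per well.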
BRCA1 expr act: increases BRCA1 expression. MCF7-BRCA1-FFLuc reporter, luminescence, 48 h; response scale: scaled: vehicle 0%, 10 µM genistein 100%. Potency, µM (doses to about 46.1 µM), usual class: activators. AID 624202. 380,000 compounds, 1.1% hits; note: nearly all actives have a fitted effect of over 80% in size
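Luminescence from a BRCA1-driven firefly luciferase in MCF7 cells was read after 48 h compound exposure at 37 C. Data normalized against DMSO and a 10microM genistein activation control, then curve-fitted across the titration.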
Each line names hits and unclear results; the compound was inactive in the other large screens. Unless noted, calls come from the whole dose curve; as a rule, active = well fitted curve in the direction sought with a large enough effect; inconclusive = small, poorly fitted or top-dose-only effect, or another doubt; inactive = no such curve, though single readings can be large; an effect the other way counts as inactive or inconclusive.

COc1ccccc1CCNC(=O)C(=O)NCC1OCCN1S(=O)(=O)c1ccc(F)cc1 (stereo not given)	none
COc1ccc2[nH]c(C)c(CCNC(=S)Nc3cccc(C)c3C)c2c1	ELG1 repair inh inconclusive, RORg inh 7.08µM, VP16 counter inconclusive
COc1cc(NC(=O)Cn2nc(C(F)(F)F)c3c2CCCC3)cc(OC)c1OC	ELG1 repair inh inconclusive, VP16 counter inconclusive
Cc1ccc2cc(/C=N/Nc3nc4ccccc4[nH]3)c(Cl)nc2c1	p53 reactivator inconclusive, ELG1 repair inh inconclusive, RORg inh 4.5µM, VP16 counter 1.3µM, Giardia kill inconclusive
O=[N+]([O-])c1ccc(NS(=O)(=O)c2cccc3cccnc23)cc1	none
COc1ccc(C(=O)Nc2ccc(Cl)c(S(=O)(=O)N3CCOCC3)c2)cc1	ELG1 repair inh 9.2µM (no result: RORg inh, VP16 counter)
N#CCCN(Cc1ccccc1)C(=O)Nc1ccccc1	none
Cc1cc(C)n(-c2nc3ccccc3c(=O)n2OCC(=O)OCc2ccccc2)n1	p53 reactivator inconclusive, ELG1 repair inh inconclusive, RORg inh 0.56µM, VP16 counter 2.5µM
O=C(Nc1nnc(CSCc2ccc(F)cc2)s1)c1cccc([N+](=O)[O-])c1	RORg inh 11µM, VP16 counter 20µM
CNC(CC(=O)c1ccc([N+](=O)[O-])cc1)C(Cl)(Cl)Cl (stereo not given)	RORg inh inconclusive, VP16 counter 13µM
CCCC(Oc1ccc(Br)cc1)c1nc2c3cc(OC)c(OC)cc3nc(=S)n2[nH]1 (stereo not given)	RORg inh 1.26µM, VP16 counter 3.55µM
COc1ccc2[nH]c(C(=O)N/N=C/c3ccccc3OC)cc2c1	ELG1 repair inh inconclusive
CN(C)c1ncnc2c1NC1=C(S2)C(=NCCCC(=O)O)CC(C)(C)C1	none
COc1ccc(-c2cncnc2-c2ccc(OC)cc2O)cc1	ELG1 repair inh 5.8µM, RORg inh inconclusive
COCCn1c(=S)[nH]c2cc(C(=O)N3CCc4ccccc43)ccc2c1=O	ELG1 repair inh inconclusive, RORg inh 13µM, VP16 counter inconclusive
CSc1nnc(NC(=O)c2nc(S(=O)(=O)Cc3ccccc3)ncc2Cl)s1	ELG1 repair inh inconclusive, RORg inh 13µM, VP16 counter inconclusive
Cc1cccc(N(CC(=O)NCCSc2nc3ccccc3s2)S(=O)(=O)c2ccccc2)c1	ELG1 repair inh 16.4µM, RORg inh inconclusive (no result: Giardia kill, BRCA1 expr act)
CN(c1ccccc1)S(=O)(=O)c1ccc(NC(=O)c2ccc(F)cc2)cc1	none (no result: p53 reactivator, ELG1 repair inh, RORg inh, VP16 counter)
CCOC(=O)c1c(N)n(-c2ccc(C)c(C)c2)c2nc3ccccc3nc12	none (no result: p53 reactivator, ELG1 repair inh, RORg inh, VP16 counter, Giardia kill)
Cc1ccc(OCc2nnc(SCC(=O)c3cccc([N+](=O)[O-])c3)n2C)cc1	RORg inh 2µM, VP16 counter inconclusive
O=c1cc(-c2cccc(F)c2)oc2ccccc12	none (no result: p53 reactivator, ELG1 repair inh, RORg inh, VP16 counter)
Cc1cc(N2CCOCC2)nc2ccc(NC(=S)N3CCCCC3C)cc12 (stereo not given)	ELG1 repair inh inconclusive, RORg inh inconclusive
C=CCN1C(=O)C(Cc2ccc(Br)cc2)S/C1=N\N=C\c1ccco1 (stereo not given)	RORg inh 14µM
CN(C)c1ccc(N2C(=NC(=O)C3CCCO3)SC3CS(=O)(=O)CC32)cc1 (stereo not given)	ELG1 repair inh inconclusive, VP16 counter inconclusive
CC(C)c1ccc(N(CC(=O)NC2CCCCC2)C(=O)CNC(=O)c2ccco2)cc1	none
COc1ccc(NC(=S)Nc2ccc(S(=O)(=O)N3CCCCC3)cc2)cc1	none (no result: p53 reactivator, ELG1 repair inh, RORg inh, VP16 counter, Giardia kill)
CCCC(=O)NC1=C(Cl)C(=O)c2ccccc2C1=O	none (no result: p53 reactivator, ELG1 repair inh, RORg inh, VP16 counter)
COCCCNC(=O)c1c(N)n(-c2cccc(S(N)(=O)=O)c2)c2nc3ccccc3nc12	ELG1 repair inh 12µM
O=c1[nH]c(C2CCN(S(=O)(=O)c3ccc(S(=O)(=O)NC4CC4)cc3)CC2)nc2c1nnn2Cc1cccc(F)c1	ELG1 repair inh 13µM
COC(=O)c1ccc(C(NC(=O)OCc2ccccc2)/C(=C/[C@@H](C)C(=O)NCc2cccnc2)c2cccnc2)cc1 (stereo not given in full)	none (no result: p53 reactivator, ELG1 repair inh, Giardia kill, BRCA1 expr act)
O=C(NNC1=NCCC1)c1cccc(S(=O)(=O)N2CCOCC2)c1	RORg inh inconclusive, VP16 counter inconclusive
Cc1ccc(S(=O)(=O)CCC(=O)OCc2ccccc2F)cc1	none
Cc1ccc(C)c(OCC(=O)O/N=C(\N)c2ccccn2)c1	p53 reactivator inconclusive, ELG1 repair inh inconclusive, BRCA1 expr act inconclusive
COc1ccc(C(=O)NC(=S)N2CCN(c3ccccc3OC)CC2)cc1OC	RORg inh 2.82µM, VP16 counter 5.01µM
CCOc1ccc(/C=N/NC(=O)c2cc3c(OC)cc(OC)c(OC)c3[nH]2)cc1	ELG1 repair inh 8.2µM
CSCC(=O)NCC1(N(C)Cc2ccccc2)Cc2ccccc2C1	none
CCCOC(=O)Nc1cccc(C(C)=O)c1	none
COc1ccccc1N1CCN(C(=S)Nc2ccc(F)cc2)CC1	ELG1 repair inh inconclusive, RORg inh 11.2µM, VP16 counter inconclusive
CCN(Cc1ccncc1)C(=S)NCc1ccccc1	none
S=C(c1nc2ccccc2[nH]1)N1CCOCC1	RORg inh 5µM, VP16 counter 6.3µM
N#CC1=C2N=C(N)c3ccccc3N2C2=C(C(=O)CCC2)C1c1ccc(F)cc1 (stereo not given)	none
CCCCNC(=S)N/N=C/c1sccc1C	RORg inh 1.12µM
O=C(Nc1ncnc2c1ncn2C1OC(COC(=O)c2ccccc2)C(F)C1O)c1ccccc1 (stereo not given)	RORg inh 10µM, VP16 counter 11.2µM
CC(=O)c1ccc(N2CCN(C(=O)c3cc4c(-c5ccccc5F)nn(C)c4s3)CC2)cc1	ELG1 repair inh 18.4µM, RORg inh inconclusive, VP16 counter inconclusive
CC(=O)Nc1ccc(S(=O)(=O)N2CCN=C2SCc2ccc(F)cc2)cc1	ELG1 repair inh 2.9µM, VP16 counter inconclusive
CN(C)C=Nc1ccc2nc3c(cc2c1)[nH]c1ccccc13	ELG1 repair inh inconclusive, RORg inh inconclusive, VP16 counter inconclusive, Giardia kill -89
COCCn1c(SCC(=O)/C=C2\N(C)c3ccccc3C2(C)C)nnc1-c1ccncc1	ELG1 repair inh 20.6µM, RORg inh inconclusive, VP16 counter inconclusive

Assay outcomes as filed in PubChem.
